# Compounds with a hit are over-represented: about 2.6% of the library has one in this group of screens.
# Gli-Sufu block – antagonists of Gli-Sufu signaling; AID 588413; 0.74% of 340,000 active; inhibition, % at 5 µM; Sufu-KO-LIGHT fibroblasts, Gli luciferase reporter luminescence;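 active means inhibition above about 55%, limit read from the data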
# Jurkat NFkB inh – inhibitors of the PMA/ionomycin-induced NF-kB reporter in Jurkat cells; inhibition, % at 4 µM; 0.53% of 330,000 active; PMA/ionomycin-induced NF-kB luciferase reporter, luminescence; in the data active means inhibition above about 50%
# NR2F2 inh – inhibitors of human COUP-TFII (NR2F2); HEK293T NGFI-A luciferase reporter, luminescence; P24468; AID 686940; 0.7% of 370,000 active; inhibition, % at 8.6 µM;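 active means inhibition above a per-plate cutoff, mean inhibition of test wells between control levels plus 3 SD, cut at about 38% in these data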;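 further: cells cotransfected with COUP-TFII expression vector driving the NGFI-A reporter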
# Target sequence (P24468 whole entry, looked up): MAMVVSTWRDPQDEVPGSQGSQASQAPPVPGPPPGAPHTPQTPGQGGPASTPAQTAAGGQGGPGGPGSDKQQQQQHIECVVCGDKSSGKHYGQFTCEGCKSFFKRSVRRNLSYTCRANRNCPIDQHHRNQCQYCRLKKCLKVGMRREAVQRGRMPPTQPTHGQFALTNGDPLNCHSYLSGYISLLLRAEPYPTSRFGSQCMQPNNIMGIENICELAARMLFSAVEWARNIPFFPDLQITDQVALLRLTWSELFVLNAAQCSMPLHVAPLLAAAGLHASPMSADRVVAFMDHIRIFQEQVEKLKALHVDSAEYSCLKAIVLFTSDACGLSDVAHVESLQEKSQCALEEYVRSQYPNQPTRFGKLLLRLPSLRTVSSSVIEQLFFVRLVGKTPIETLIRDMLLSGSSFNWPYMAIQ
# H9c2 protect – modulators protecting cardiomyocytes from myocardial damage. protection from H2O2 cell death, % at 20 µM. 0.63% of 360,000 active. H9c2 cardiomyocytes, H2O2 injury protection, ATPLite, 2 h;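 active means compounds giving at least 50% protection of heart cells from peroxide-induced death in the single-dose screen, raw or plate-pattern-corrected value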
# 697 NFkB inh – inhibitors of the PMA/ionomycin-induced NF-kB reporter in 697 B cells. inhibition, % at 4 µM. 0.33% of 330,000 active. 697 B-cell NF-kB luciferase reporter, 16 h; in the data active means inhibition above about 35%
# H9c2 TAG inh – inhibitors of triacylglycerol accumulation; 0.66% of 230,000 active; inhibition, % at 12.5 µM; H9c2 cells, Nile Red lipid (TAG) fluorescence; cells loaded with 200 µM oleic acid; AID 651582;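 active means pattern-corrected inhibition of lipid staining of at least 50% with the nuclear-stain viability signal not falling by more than 50%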
# TAG conf – confirmation of triacylglycerol accumulation inhibitors; shares compounds with H9c2 TAG inh; H9c2 lipid accumulation, Nile Red fluorescence; cells loaded with 200 µM oleic acid; inhibition, % at 12.5 µM; 71% of 990 active;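 active means mean inhibition across replicates of 40% or more; inactive means mean inhibition below 40%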
# A number is an active result; . = inactive; / = not tested or not shown.
SMILES,Gli-Sufu block,Jurkat NFkB inh,NR2F2 inh,H9c2 protect,697 NFkB inh,H9c2 TAG inh,TAG conf
CCOC(=O)/C(=N\Nc1ccc(Cl)cc1)c1csc(Nc2ccccc2)n1,.,.,.,.,.,75.4,68.8
CC(=O)Nc1ccc(NC(=S)NC(=O)c2cc3ccccc3o2)cc1,.,.,.,.,.,.,/
CC(=O)n1c2ccccc2c2ccccc21,.,.,.,.,.,/,/
CCCCSc1nc2ccc(Nc3nc(N4CCOCC4)nc(N4CCOCC4)n3)cc2s1,.,.,.,.,.,80,97
COc1ccc(/C=C2/SC(=S)N(CCC(=O)Nc3cccnc3)C2=O)cc1OC,/,/,.,.,/,.,/
CC(=O)Nc1cc2cc(NS(=O)(=O)c3ccc(Cl)cc3)ccc2oc1=O,.,.,.,.,.,58.1,.
COc1ccc(-c2ccc3c(n2)CCCN3S(=O)(=O)c2cccs2)cc1,/,/,.,/,/,/,/
COc1ccc(-c2cnc3c(NC=O)cc(-c4cccc(NS(C)(=O)=O)c4)cn23)cc1OC,/,/,.,105,/,65,58
Cn1nnnc1Sc1ncnc2scc(-c3cccc(S(C)(=O)=O)c3)c12,.,.,.,.,.,59.8,56.8
CCC(C)(C)NC(=O)C(c1ccc(OC)cc1)N(CC1CCCO1)C(=O)CCC(=O)Nc1cc(C)on1 (stereo not drawn),.,.,.,.,.,57,41
C=CCN1[C@@H](C)COc2cc(N3CCCC3)ccc2S1(=O)=O,/,/,.,/,/,/,/
O=C(Nc1cccc(-c2nc3ccccc3s2)c1)C1=COCCO1,.,.,.,.,.,.,/
CC1=CC(C)(C)Nc2ccc(OC(=O)CN3C(=O)c4cccc5cccc(c45)C3=O)cc21,.,/,.,.,/,/,/
Cn1c(=NC(=O)c2ccco2)sc2ccccc21,.,.,.,.,.,.,/
C=CCn1c(N)c(C(=O)Nc2ccccc2)c2nc3ccccc3nc21,.,.,.,.,.,78.3,88.3
Cc1ccc2c(c1)-c1c(cnn1CC(=O)Nc1ccccc1N1CCN(C)CC1)CO2,.,.,.,.,.,53.2,50.8
COc1cc(OC)c2c(-c3ccccc3)cc(=O)oc2c1C(CCN1CCCCC1)c1ccc(N(C)C)cc1 (stereo not drawn),.,.,/,.,.,68.3,55.3
CCC(=O)Nc1ccc(Cl)cc1C(=O)c1ccc[nH]1,/,/,.,/,/,/,/
COc1ccc(N2CCN(CCCNC(=O)CCc3cccc(Cl)c3)CC2)cc1,/,/,.,/,/,/,/
O=C1CCCC2=C1C1(CCCC1)N=C(Nc1nc3cc(-c4ccccc4)ccc3o1)N2,/,/,.,.,/,62.4,70.8
Cc1ccc(SCC(=O)Nc2ccc(N3CCN(c4ccccc4)CC3)c(F)c2)cc1,.,.,.,.,.,/,/
C[C@H](O)[C@@H]1CN2CCc3c([nH]c4cccc(-c5ccccc5)c34)[C@@H]2C[C@@H]1N(C)C(=O)Nc1ccccc1,/,/,.,/,/,/,/
CCOc1ccc(C2=Nc3ccccc3C(c3ccc(N4CCOCC4)cc3)=NN2)cc1,.,.,.,.,.,73.4,52.8
CCOC(=O)c1[nH]c2c(c1C)C(=O)CC(c1ccc(OC)c(OC)c1)C2 (stereo not drawn),.,.,.,.,.,.,/
CCCN=C(C)c1c(-c2ccccc2)[nH]n(-c2nc3ccccc3s2)c1=O,.,.,.,.,.,.,/
SMILES,Gli-Sufu block,Jurkat NFkB inh,NR2F2 inh,H9c2 protect,697 NFkB inh,H9c2 TAG inh,TAG conf
CCCCCc1cc(=O)oc2c(C(CCN(CC)CC)c3ccc(N(C)C)cc3)c(OC)cc(OC)c12 (stereo not drawn),.,.,.,.,.,71.9,60.5
CC(C)C[C@@H]1COc2cc(Br)ccc2S(=O)(=O)N1Cc1cn(Cc2ccc(Cl)cc2)nn1,/,/,.,/,/,/,/
C[C@H](CO)N1C[C@H](C)[C@H](CN(C)S(=O)(=O)c2ccc(Cl)cc2)OCc2ccccc2-c2c(n(C)c3ccccc23)C1=O,/,/,.,.,/,50.8,79.8
COc1ccc2c(C)cc(SCC(=O)NC3CCCC3)nc2c1,.,.,.,.,.,.,/
CC(=O)c1ccc(-c2cnc3c(NC=O)cc(-c4ccc(C(=O)NC5CC5)cc4)cn23)cc1,/,/,.,95,/,54,52
O=C(CCN1C(=O)/C(=C\c2ccccc2)SC1=S)Nc1ccc(C(=O)O)cc1,.,.,.,.,.,/,/
CCCCNC(=O)NC1CCN(CC(=O)Nc2ccc3c(c2)OCCO3)CC1,/,/,.,/,/,/,/
CC(=O)Nc1cccc(-c2cc(C(C)=O)c3n(c2=O)CCC3)c1,/,/,.,/,/,/,/
CCOC(=O)C(Cc1ccccc1)CP(=O)(OC)[C@@H](C)NC(=O)OCc1ccccc1 (stereo partly drawn),/,/,.,/,/,/,/
O=C(CSc1nc(N2CCCCC2)nc(N2CCCCC2)n1)N1CCN(c2ccccc2)CC1,.,/,.,.,/,60.2,.
COc1ccc(S[C@]2(C(=O)N3CCOCC3)CC(=O)N(c3ccc(Cl)cc3)[C@@H]2c2ccc(OC)cc2)cc1,/,/,.,/,/,/,/
N#CC1=C(SCC(=O)c2ccc(Br)cc2)NC2=C(C(=O)CCC2)C1c1ccco1 (stereo not drawn),.,.,.,.,.,57.2,.
Cc1ccc(-n2nc(C)c3c(C)c(CCC(=O)Nc4ccc(CN5CCCC5)cc4)c(C)nc32)cc1,.,.,.,.,.,65,59
O=C(CSc1nc(Nc2ccccc2)nc(N2CCOCC2)n1)N1CCCC1,.,.,.,.,.,71.3,40.9
COC(=O)C1CN(Cc2ccc(C)cc2)CCS(=O)(=O)N1Cc1cn(Cc2ccc(F)cc2)nn1 (stereo not drawn),/,/,.,/,/,/,/
CC(Sc1nc(NCc2ccccc2)nc(N2CCOCC2)n1)C(=O)Nc1ccccc1 (stereo not drawn),.,.,.,.,.,70.0,46.6
Cc1cc(C)nc(NC(=NCCc2c[nH]c3ccccc23)NC(=O)Nc2ccc(Cl)c(Cl)c2)n1,.,.,.,.,.,67.3,69.6
FC(F)Oc1ccc(-c2csc(NNC3=NCCCCC3)n2)cc1,.,.,.,.,.,118.9,124.7
O=C(NCCCCCCCN1CCCCCCC1)C(C1CCCCC1)C1CCCCC1,.,/,.,.,/,70,51
COc1ccc(NS(=O)(=O)c2ccc(O)c(NC(=O)c3ccc(S(=O)(=O)N4CCCCCC4)cc3)c2)cc1,.,.,.,.,.,/,/
CCOc1ccccc1N1CCN(C(=O)c2ccncc2)CC1,.,.,.,.,.,/,/
